14-3-3 Bad PPI: inhibitors of 14-3-3 zeta/Bad binding, primary screen, biochemical, TR-FRET, bovine 14-3-3 zeta; 14-3-3 protein zeta/delta (Bos taurus), P63103; TR-FRET 14-3-3zeta/Dy647-pBad peptide displacement, 1 h; inhibition, % at 21.7 µM; 0.71% of 220,000 active; AID 781, 2007;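 active means inhibition above about 70%, limit read from the data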;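 further: 0% = full 14-3-3 plus peptide FRET controls and 100% = background without 14-3-3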
Hck Nef HTS: inhibitors of Nef-activated human Hck kinase, primary screen, biochemical, Z-Lyte FRET, 384-well, Hck-YEEI. Tyrosine-protein kinase HCK (Homo sapiens), P08631. 0.68% of 220,000 active. inhibition, % at 20 µM. AID 463187, 2010. Recombinant Hck-YEEI plus Nef, Z-Lyte FRET kinase assay;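 active means Hck-Nef kinase inhibition above about 50%, limit read from the data; inactive means inhibition below that limit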;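 further: 0% = DMSO with Hck plus Nef and 100% = Hck alone without Nef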
Target sequence (P08631 whole entry, looked up): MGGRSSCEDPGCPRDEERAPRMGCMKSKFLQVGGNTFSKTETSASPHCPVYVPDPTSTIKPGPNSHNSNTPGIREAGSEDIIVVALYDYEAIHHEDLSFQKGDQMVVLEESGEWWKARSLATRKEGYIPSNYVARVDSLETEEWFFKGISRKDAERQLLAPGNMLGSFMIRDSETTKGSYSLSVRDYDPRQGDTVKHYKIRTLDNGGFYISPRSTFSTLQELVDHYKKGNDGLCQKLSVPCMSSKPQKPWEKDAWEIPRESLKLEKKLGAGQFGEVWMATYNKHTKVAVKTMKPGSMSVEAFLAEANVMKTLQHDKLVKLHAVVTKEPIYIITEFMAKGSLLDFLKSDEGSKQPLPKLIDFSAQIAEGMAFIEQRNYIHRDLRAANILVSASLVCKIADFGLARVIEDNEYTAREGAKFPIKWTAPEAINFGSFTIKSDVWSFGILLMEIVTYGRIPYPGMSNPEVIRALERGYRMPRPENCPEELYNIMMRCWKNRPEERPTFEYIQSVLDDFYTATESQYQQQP
Pf gamet viab: late stage P. falciparum gametocyte viability inhibitors, primary screen, ATP luminescence, HTS; 0.065% of 150,000 active; P. falciparum stage V gametocytes, 24 h; inhibition, % at 10.9 µM;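 active means inhibition above the mean plus 3 SD of compounds within the control limits, set per campaign, cut at about 38% in these data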;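 further: 0% = DMSO wells and 100% = medium only without gametocytes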
Bim-Mcl-1: inhibitors of Bim peptide binding to Mcl-1, primary screen, biochemical, bead-based flow cytometry, multiplex; AID 1009, 2008; inhibition, % at 10 µM; Induced myeloid leukemia cell differentiation protein Mcl-1 (Homo sapiens), Q07820; 0.1% of 190,000 active; Bim peptide-Mcl-1 binding; in the data active means inhibition above about 40%;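 further: 0% = no compound tracer wells and 100% = peptide blocker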
Mcl1 Noxa PPI: Mcl-1/Noxa binding inhibitors, primary screen, biochemical, TR-FRET, 1536-well | Induced myeloid leukemia cell differentiation protein Mcl-1 (Homo sapiens), Q07820 | TR-FRET Mcl-1/Noxa peptide binding, 2 h | inhibition, % at 21.7 µM | 1.5% of 220,000 active | AID 1022, 2008;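 active means compounds that cut the protein-peptide binding signal by more than 50% relative to plate controls in a single-dose test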;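 further: His-tagged Mcl-1 with rhodamine Noxa BH3 peptide and terbium anti-His antibody; 0% = Mcl-1 plus Noxa peptide wells and 100% = peptide-only wells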
Mcl1-Bid inh: Mcl-1/Bid binding inhibitors, primary screen, biochemical, TR-FRET, 1536-well | TR-FRET Mcl-1/Bid-Dy647 peptide binding | inhibition, % at 21.7 µM | 0.97% of 220,000 active;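 active means compounds that cut the binding signal by more than half at the single screening dose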;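 further: His-tagged Mcl-1 with europium anti-His antibody binding Bid BH3 peptide; 0% = Mcl-1 plus peptide wells and 100% = peptide-only wells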
* hit, by the source's call; [ ] = another dose, or the depositor's remark. Compounds with a hit are over-represented: about 2.9% of the library has one in this group of screens.

`O=c1oc2cc([N+](=O)[O-])ccc2nc1/C=C(O)/C=C/c1ccccc1` gave 14-3-3 Bad PPI 2, Hck Nef HTS 12, Mcl1 Noxa PPI 72* and Mcl1-Bid inh -75.
`O=S(=O)(c1ccc(S(=O)(=O)N2CCOCC2)cc1)N1CCCC1` gave 14-3-3 Bad PPI 0, Hck Nef HTS 20, Bim-Mcl-1 5, Mcl1 Noxa PPI 11 and Mcl1-Bid inh 9.
For Cc1nn(-c2ccccc2)c(Cl)c1C1C(C#N)=C(N)Oc2c1c(C)nn2-c1ccccc1 (centres undefined) the results were 14-3-3 Bad PPI -5, Hck Nef HTS 1, Pf gamet viab 2, Bim-Mcl-1 -2, Mcl1 Noxa PPI 60* and Mcl1-Bid inh -26.
For CCCCCCc1cc2cc(S(=O)(=O)c3ccc(F)cc3)c(=O)oc2cc1O the results were 14-3-3 Bad PPI -2, Hck Nef HTS 120*, Pf gamet viab -8, Bim-Mcl-1 -2, Mcl1 Noxa PPI -4 and Mcl1-Bid inh -15.
For COc1cccc2c(=O)c3cccc(N)c3[nH]c12 the results were 14-3-3 Bad PPI 2, Hck Nef HTS 35, Pf gamet viab 9, Bim-Mcl-1 1, Mcl1 Noxa PPI 74* and Mcl1-Bid inh -29.
Cc1cc(C)c2nc3sc(C(=O)N4CCOCC4)c(N)c3cc2c1 was read as 14-3-3 Bad PPI 17, Hck Nef HTS -3, Pf gamet viab -16, Mcl1 Noxa PPI 65* and Mcl1-Bid inh -112.
Screening CCCS(=O)(=O)N1CCN(CC2CC=CCC2)CC1 (centres undefined) returned 14-3-3 Bad PPI 73*, Hck Nef HTS 0, Pf gamet viab -12, Bim-Mcl-1 -1, Mcl1 Noxa PPI 16 and Mcl1-Bid inh 29.
Screening Cc1ccc(-c2cc(-c3ccc(C)o3)nc(N)c2C#N)cc1 returned 14-3-3 Bad PPI 9, Hck Nef HTS 14, Bim-Mcl-1 37, Mcl1 Noxa PPI 42 and Mcl1-Bid inh -27.
`CCOC(=O)c1cnc(-n2nc(C)cc2C)nc1Nc1ccc(N(C)C)cc1` gave 14-3-3 Bad PPI 8, Hck Nef HTS -1, Bim-Mcl-1 8, Mcl1 Noxa PPI 72* and Mcl1-Bid inh -14.
For c1ccc(-c2nnc(N3CCOCC3)nc2-c2ccccc2)cc1 the results were 14-3-3 Bad PPI 4, Hck Nef HTS -2, Bim-Mcl-1 0, Mcl1 Noxa PPI 5 and Mcl1-Bid inh -23.
`Cc1cc(=O)oc2c3c(ccc12)OC/C3=N/N` gave 14-3-3 Bad PPI -4, Hck Nef HTS 16, Pf gamet viab 10, Mcl1 Noxa PPI 11 and Mcl1-Bid inh -44.
`CNc1nnc(-c2cc3cc(Cl)ccc3oc2=O)s1` gave 14-3-3 Bad PPI 60, Hck Nef HTS -2, Pf gamet viab 5, Bim-Mcl-1 -1, Mcl1 Noxa PPI 64* and Mcl1-Bid inh 13.
CO/N=C1\CCn2c1c(C)c1ccccc12 was read as 14-3-3 Bad PPI 71*, Hck Nef HTS 21, Pf gamet viab 13, Mcl1 Noxa PPI 9 and Mcl1-Bid inh 44.
`COc1ccc2oc(=O)c(-c3nc4ccccc4o3)cc2c1` gave 14-3-3 Bad PPI -10, Hck Nef HTS 3, Pf gamet viab 13, Bim-Mcl-1 -3, Mcl1 Noxa PPI 16 and Mcl1-Bid inh -10.
For Cn1nnnc1SC(C(=O)Nc1cccc(C(F)(F)F)c1)c1ccccc1 (centres undefined) the results were 14-3-3 Bad PPI 2, Hck Nef HTS 2, Pf gamet viab 10, Bim-Mcl-1 -2, Mcl1 Noxa PPI 8 and Mcl1-Bid inh -17.
Screening CCNc1ccc(S(=O)(=O)C(F)(F)F)cc1NC(=O)C12CCC(CC1)C2 returned 14-3-3 Bad PPI 2, Hck Nef HTS -1, Pf gamet viab 14, Bim-Mcl-1 -2, Mcl1 Noxa PPI 13 and Mcl1-Bid inh 16.
COc1cc(/C=C2/C(=O)c3cccc([N+](=O)[O-])c3C2=O)c(Br)cc1O was read as 14-3-3 Bad PPI -8, Hck Nef HTS 47, Bim-Mcl-1 6, Mcl1 Noxa PPI 88* and Mcl1-Bid inh -28.
Screening O=C1CC(c2ccco2)CC(O)=C1C=NCCN1CCN(C(=S)Nc2ccccc2)CC1 (centres undefined) returned 14-3-3 Bad PPI -7, Hck Nef HTS 5, Pf gamet viab 12, Mcl1 Noxa PPI 51* and Mcl1-Bid inh -50.
O=C(CC(C(=O)O)c1c[nH]c2ccccc12)c1ccccc1 (centres undefined) was read as 14-3-3 Bad PPI 2, Hck Nef HTS 32, Pf gamet viab 2, Bim-Mcl-1 -2, Mcl1 Noxa PPI 22 and Mcl1-Bid inh 82*.
O=C(N/N=C/c1ccc(OCC(=O)N2CCOCC2)cc1)c1ccccc1Cl was read as 14-3-3 Bad PPI -14, Hck Nef HTS 2, Pf gamet viab 6, Bim-Mcl-1 2, Mcl1 Noxa PPI 10 and Mcl1-Bid inh -13.
CC1CCN(C(=O)Cn2cc3c(n2)CCCC3)CC1 was read as 14-3-3 Bad PPI 5, Hck Nef HTS 20, Bim-Mcl-1 -2, Mcl1 Noxa PPI -4 and Mcl1-Bid inh -9.
O=C(Cc1cccs1)Nc1nnc(SCC(=O)NC2CCCCC2)s1 was read as 14-3-3 Bad PPI 1, Hck Nef HTS 4, Bim-Mcl-1 0, Mcl1 Noxa PPI 9 and Mcl1-Bid inh -13.
`O=C(CSc1ccccn1)N/N=C/c1ccccc1[N+](=O)[O-]` gave 14-3-3 Bad PPI 84*[fluorescence artefact?], Hck Nef HTS 1, Bim-Mcl-1 -2, Mcl1 Noxa PPI 11 and Mcl1-Bid inh 11.
Screening CC1Cc2ccccc2N1C(=O)c1cccnc1 (centres undefined) returned 14-3-3 Bad PPI -5, Hck Nef HTS -1, Pf gamet viab 29, Bim-Mcl-1 -2, Mcl1 Noxa PPI 8 and Mcl1-Bid inh -8.
CN1CCN(CCC(=O)N2c3ccccc3Sc3ccc(C(F)(F)F)cc32)CC1 was read as 14-3-3 Bad PPI 80*, Hck Nef HTS 0, Bim-Mcl-1 5, Mcl1 Noxa PPI 19 and Mcl1-Bid inh 15.
`CC(C)(C)OC(=O)COc1cc(O)c2c(=O)cc(-c3ccccc3)oc2c1` gave 14-3-3 Bad PPI 34, Hck Nef HTS 8, Pf gamet viab -1, Bim-Mcl-1 17, Mcl1 Noxa PPI 12 and Mcl1-Bid inh 0.

Source: PubChem BioAssay
